{
  "source": "PubChem BioAssay (EPA / NIEHS)",
  "note": "Results filed as inconclusive are left out. Calls of active or inactive are those of the source. The calls were made as follows: active = hit-call score of the fitted dose curve at least 0.9, where 1 is the maximum; inconclusive = response in the unintended direction; inactive = score below 0.9. Where a SMILES comes first, the peptide text is derived from it. Bridges are numbered along the chain shown (N, C = ends).",
  "data": [
    {"target": "Cellular tumor antigen p53 (Homo sapiens) (UniProt P04637)", "sequence (P04637 whole entry, looked up, the tested form may be a part)": "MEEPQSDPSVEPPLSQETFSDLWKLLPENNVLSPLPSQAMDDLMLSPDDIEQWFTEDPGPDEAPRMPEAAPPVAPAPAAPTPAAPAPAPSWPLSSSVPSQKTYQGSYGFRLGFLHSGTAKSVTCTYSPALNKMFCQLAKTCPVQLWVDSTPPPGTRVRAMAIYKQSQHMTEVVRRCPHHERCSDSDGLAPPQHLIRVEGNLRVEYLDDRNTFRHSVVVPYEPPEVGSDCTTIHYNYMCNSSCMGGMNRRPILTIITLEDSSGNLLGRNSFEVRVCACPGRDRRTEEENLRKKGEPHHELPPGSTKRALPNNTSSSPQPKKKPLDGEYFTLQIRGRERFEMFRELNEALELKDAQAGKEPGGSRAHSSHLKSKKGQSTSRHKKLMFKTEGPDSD", "experiment": "TOX21_p53_BLA_p5_ratio: Tox21 HCT-116 p53 Agonism Beta-lactamase Assay, Ratio, Phase 5 (AID 2283599)", "excerpt": "TOX21_p53_BLA_p5 is a cell-based, single-readout assay that uses HCT116, a human intestinal cell line, […] in a 1536-well plate.TOX21_p53_BLA_p5_ratio is an assay readout measuring reporter gene via receptor activity and designed using inducible reporter (beta lactamase induction) detected with GAL4 b-lactamase reporter gene. The signal is derived from the ratio of cleaved (ch2) to uncleaved (ch1) reporter gene substrate used as the measure of target activity.Data from the assay component TOX21_p53_BLA_p5_ratio was analyzed into 1 assay endpoint. This assay endpoint, TOX21_p53_BLA_p5_ratio, was analyzed in the positive analysis fitting direction relative to DMSO as the negative control and baseline of activity. Using a type of inducible reporter, gain-of-signal activity can be used to understand changes in the reporter gene as they relate to the gene TP53. Furthermore, this assay endpoint can be referred to as a primary readout, because this assay has produced multiple assay endpoints and this ratio serves a reporter gene function to understand target activity. To generalize the intended target to other relatable targets, this assay endpoint is annotated to the DNA binding intended target family, where the subfamily is tumor suppressor.\nThawing Method: Place 14 mL of pre-warmed thaw medium into a 15 mL of conical tub. Remove the vial of cells to be thawed from liquid nitrogen and thaw rapidly by placing at 37C in a water bath with gentle agitation for 1-2 minutes. Decontaminate the vial by wiping with 70% ethanol before opening in a biological safety cabinet. Transfer the vial contents drop-wise into 14 mL of thaw medium in a sterile 15-mL conical tub. Centrifuge cells at 900 rpm for 4 minutes and resuspend in thaw medium. Transfer contents to the T75 tissue culture flask containing Thaw Medium and place flask in a humidified 37C/5% CO2 incubator. Switch to growth medium at first passage.Propagation Method: Aspirate medium, rinse once in DPBS, add 0.25% Trypsin/EDTA and swirl to coat the cell evenly. Add an equal volume of Growth Medium to inactivate Trypsin after 2-3 minutes incubation at 37C. Centrifuge cells at 900 rpm for 4 minutes and resuspend in growth medium. Cell should be passage or fed at least twice a week.Assay Protocol: Harvest cells from culture in growth medium and resuspend in assay medium. 2.2 Dispense 4000 cells/5 uL/well into 1536-well black/clear bottom plates using a Multidrop dispenser. After the cells were incubated at 37C for 5 hours, 23 nL of compounds dissolved in DMSO were transferred to the assay plate by a PinTool resulting in a 217-fold dilution. Incubate the plates for 16 hours at 37C, 5% CO2. Add 1 uL of 6X LiveBLAzer FRET B/G (CCF4-AM) Substrate Mixture to each well using a BioRAPTR dispenser and incubate the plates at room temperature for 2 hours. Measure fluorescence intensity at 460 and 530 nm emission and 405 nm excitation by an Envision detector. Data is expressed as the ratio of 460nm/530nm emissions. Add 4 uL of Cell-titer Glo to each well using BioRAPTR and incubate the plates at room temperature for 2 hours. Measure fluorescence intensity by a VewLux plate reader.", "values": [
      {"smiles": "Cc1nc2ccc(Cl)cc2[nH]1", "outcome": "inactive"},
      {"smiles": "C=CC(=O)CC", "outcome": "inactive"},
      {"smiles": "C=COCCCCO", "outcome": "inactive"},
      {"smiles": "CS(=O)(=O)O", "outcome": "inactive"},
      {"smiles": "COc1cc(S(C)=O)ccc1-c1nc2ncccc2[nH]1", "note": "(stereo not given)", "outcome": "inactive"},
      {"smiles": "Cc1cccc(C(=O)O)c1[N+](=O)[O-]", "outcome": "inactive"},
      {"smiles": "O[C@@H]1CO[C@H]2[C@@H]1OC[C@@H]2O", "outcome": "inactive"},
      {"smiles": "CC(O)CCCCn1c(=O)c2c(ncn2C)n(C)c1=O", "note": "(stereo not given)", "outcome": "inactive"},
      {"smiles": "Cc1ccc(N)nc1", "outcome": "inactive"},
      {"smiles": "CC(C(=O)O)c1ccc2c(c1)Cc1cccnc1O2", "note": "(stereo not given)", "outcome": "inactive"},
      {"smiles": "NC1CCN(c2nc3c(cc2F)c(=O)c(C(=O)O)cn3-c2ccc(F)cc2F)C1", "note": "(stereo not given)", "outcome": "inactive"},
      {"smiles": "Nc1ccc(C(=O)O)c(O)c1", "outcome": "inactive"},
      {"smiles": "CN1c2c(nc(N)[nH]c2=O)NCC1CNc1ccc(C(=O)NC(CCC(=O)O)C(=O)O)cc1", "note": "(stereo not given)", "outcome": "inactive"},
      {"smiles": "CCCCCCOC(=O)c1cccnc1", "outcome": "inactive"},
      {"smiles": "CC(=O)c1ccc(C(C)=O)cc1", "outcome": "inactive"},
      {"smiles": "O=C(O)CCC/C=C\\C[C@@H]1[C@@H](/C=C/[C@@H](O)COc2cccc(Cl)c2)[C@H](O)C[C@@H]1O", "outcome": "inactive"},
      {"smiles": "CCCOC(=O)c1ccccc1O", "outcome": "inactive"},
      {"smiles": "CCCOCC(C)OCC(C)O", "note": "(stereo not given)", "outcome": "inactive"},
      {"smiles": "O=Cc1ccc(F)c(Br)c1", "outcome": "inactive"},
      {"smiles": "CCc1cccc(C)c1", "outcome": "inactive"},
      {"smiles": "CCO/C([O-])=N/c1c[n+](N2CCOCC2)no1", "outcome": "inactive"},
      {"smiles": "C[C@H]1NCc2cc(-c3ccc4c(=O)c(C(=O)O)cn(C5CC5)c4c3OC(F)F)ccc21", "outcome": "inactive"},
      {"smiles": "CC(C)OC(=O)C(C(=O)OC(C)C)=C1SC=CS1", "outcome": "inactive"},
      {"smiles": "C[C@@H](O)C(=O)O", "outcome": "inactive"},
      {"smiles": "C=CC[N+]1([C@H]2C[C@H]3[C@@H]4CC[C@H]5C[C@H](O)[C@@H](N6CCOCC6)C[C@]5(C)[C@H]4CC[C@]3(C)[C@H]2OC(C)=O)CCCC1", "outcome": "inactive"},
      {"smiles": "COC(=O)Nc1nc2ccc(C(=O)c3ccccc3)cc2[nH]1", "outcome": "inactive"},
      {"smiles": "CCC(C)(C)CC", "outcome": "inactive"},
      {"smiles": "Clc1ccc2nsnc2c1NC1=NCCN1", "outcome": "inactive"},
      {"smiles": "Cn1nnnc1SCC1=C(C(=O)O)N2C(=O)[C@@H](NC(=O)[C@H](O)c3ccccc3)[C@H]2SC1", "outcome": "inactive"},
      {"smiles": "Cc1ccc(Cl)c(N)c1Cl", "outcome": "inactive"},
      {"smiles": "O=C(O)[C@H]1/C(=C/CO)O[C@@H]2CC(=O)N21", "outcome": "inactive"},
      {"smiles": "C[Si](Cl)(c1ccccc1)c1ccccc1", "outcome": "inactive"},
      {"smiles": "O=C1OC(=O)c2cccc3cccc1c23", "outcome": "inactive"},
      {"smiles": "CS(=O)(=O)NC(=O)CCC/C=C\\C[C@H]1C(=O)C[C@@H](O)[C@@H]1/C=C/[C@H](O)COc1ccccc1", "outcome": "inactive"},
      {"smiles": "NCCCC[C@H](NC(=O)[C@@H]1CCCN1C(=O)[C@@H]1CSSC[C@H](NC(=O)CNC(=O)CNC(=O)CN)C(=O)N[C@@H](Cc2ccc(O)cc2)C(=O)N[C@@H](Cc2ccccc2)C(=O)N[C@@H](CCC(N)=O)C(=O)N[C@@H](CC(N)=O)C(=O)N1)C(=O)NCC(N)=O", "note": "(H-GGGCYFQNCPKG-NH2; disulfide 4-9)", "outcome": "inactive"},
      {"smiles": "Cc1ccc(O)c(N)c1", "outcome": "inactive"},
      {"smiles": "CC1=NN(c2ccc(C(=O)O)cc2)C(=O)C1", "outcome": "inactive"},
      {"smiles": "COc1ccc(/C=C/c2cc(OC)cc(=O)o2)cc1", "outcome": "inactive"},
      {"smiles": "OCl", "outcome": "inactive"},
      {"smiles": "NS(=O)(=O)c1cc2c(cc1Cl)NC(C(Cl)Cl)NS2(=O)=O", "note": "(stereo not given)", "outcome": "inactive"}
    ]}
  ]
}
